In test [1] the test system is TTK. The conditions noted are these: concentration: 1 μM, replicates: in singlicate; n = 1.
The test system of test [2] is TXK. The conditions noted are these: n = 1.
For test [3], the system named is TYK2(JH1domain-catalytic). The conditions noted are these: n = 1.
Test [4] relates to TYK2(JH2domain-pseudokinase). The following applies: n = 1.
The test system of test [5] is TYRO3. The conditions noted are these: n = 1.
In test [6] the test system is ULK1. The following applies: concentration: 1 μM, replicates: in singlicate; n = 1.
The test system of test [7] is ULK2. The following applies: n = 1.
Test [8] concerns ULK3. The following applies: n = 1.
For test [9], the system named is T1, VEGFR2.
T1 construct: gene KDR
The following applies: n = 1.

Test [10] deals with T2, VPS34.
T2 construct: gene PIK3C3
The following applies: n = 1.

Test [11] relates to VRK2. The conditions noted are these: concentration: 1 μM, replicates: in singlicate; n = 1.
Test [12] concerns WEE1. The conditions noted are these: n = 1.
Test [13] has as its system WEE2. The following applies: n = 1.
The test system of test [14] is WNK1. The following applies: n = 1.
Test [15] has as its system WNK2. The following applies: n = 1.
Test [16] concerns WNK3. The following applies: n = 1.
Test [17] deals with WNK4. The following applies: n = 1.
The subject of test [18] is T3, YANK1.
T3 construct: gene STK32A
The following applies: n = 1.

Test [19] deals with T4, YANK2.
T4 construct: gene STK32B
The conditions noted are these: n = 1.

Test [20] relates to T5, YANK3.
T5 construct: gene STK32C
The conditions noted are these: n = 1.

The mark [21] stands for this setting: concentration: 1 μM, replicates: in singlicate.
The mark [22] stands for this setting: concentration: 1 μM,replicates: in singlicate, 1 µM.

Where “and” joins values, the source holds several entries; their conditions need not be identical. Equal values may be shown once. Read-outs that look alike come from different tables or passages of the source.
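Note: KINOMEscan kinase panel screen.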

With `COc1cccc(NC(=O)NC2CCN(c3ccnc(Nc4ccc(F)cc4)n3)C2)c1` (stereo not shown) [GSK1379721], the “%Inh” value is reported as 9% in test [1]; 41% in test [2] (setting [21]); 26% in test [3] (setting [21]); 52% in [4] (setting [21]); 0% in test [5] (setting [21]); 13% in test [6]. Further, the “%Inh” value came out at 0% in test [7] (setting [21]); 9% in [8] (setting [21]); 10% in test [9] (setting [21]); 7% in test [10] (setting [21]); 0% in [11]; 6% in test [12] (setting [21]). In addition, the “%Inh” value in test [13] (setting [21]) worked out at 0%; in test [14] (setting [21]), 5%; in [15] (setting [21]) it was 8%; in test [16] (setting [21]) it was 33%; in test [17] (setting [21]), 2%; in [18] (setting [21]), 0%. The “%Inh” value in test [19] (setting [21]) and in test [20] (setting [21]) was 0% in each case.

Take `Cc1cc(NCC(c2ccccc2)c2ccccc2)nc(NCc2ccc(C(F)(F)F)cc2)n1` [GW497681]: the “%Inh” value in [1] turned out to be 0%; in test [2] (setting [21]) it was 0%; in [3] (setting [21]), 9%; in test [4] (setting [21]), 23%; in [5] (setting [21]), 0%; in [6] it was 0%. In addition, the “%Inh” value in [7] (setting [21]) worked out at 0%; in test [8] (setting [21]), 0%; in [9] (setting [21]), 0%; in test [10] (setting [21]), 0%; in test [11], 0%; in test [12] (setting [21]) it was 11%. Further, the “%Inh” value in [13] (setting [21]) amounted to 0%; in test [14] (setting [21]), 0%; in [15] (setting [21]), 0%; in test [16] (setting [21]), 27%; in test [17] (setting [21]), 37%; in [18] (setting [21]), 0%. The “%Inh” value in [19] (setting [21]) and in test [20] (setting [21]) was 0% throughout.

Consider `Cc1c(O)cccc1Nc1ccnc2ccc(C(F)(F)F)cc12.Cl` [GW466413], for which the “%Inh” value in test [1] is on record as 0%; in [2] (setting [21]), 25%; in test [3] (setting [21]), 9%; in test [4] (setting [21]), 14%; in [5] (setting [21]), 3%; in test [6] it was 2%. The “%Inh” value turned out to be 0% in [7] (setting [21]); 0% in test [8] (setting [21]); 0% in [9] (setting [21]); 0% in test [10] (setting [21]); 26% in test [11]; 0% in test [12] (setting [21]). Moreover, the “%Inh” value in test [13] (setting [21]) came to 0%; in [14] (setting [21]), 23%; in [15] (setting [21]), 17%; in [16] (setting [21]), 21%; in test [17] (setting [21]), 1%; in test [18] (setting [21]), 0%. Moreover, the results for the “%Inh” value in test [19] (setting [21]) and in [20] (setting [21]) were 10% and 15%, respectively.

In the case of `CSc1nn2c(=O)cc(N3CCOCC3)nc2n1Cc1cccc(C(F)(F)F)c1C` [GSK2363608], the “%Inh” value in [1] is 0%; in test [2] (setting [22]), 10% and 0%; in [3] (setting [22]) it was 51% and 72%; in test [4] (setting [22]), 16% and 8%; in test [5] (setting [22]) it was 0% and 18%; in test [6], 15%. For the same molecule, the “%Inh” value in test [7] (setting [22]) is 5% and 0%; in test [8] (setting [22]) it was 15% and 0%; in test [9] (setting [22]), 8% and 0%; in test [10] (setting [22]) it was 94.7% and 96.7%; in test [11], 0%; in test [12] (setting [22]) it was 15% and 11%. Besides, the “%Inh” value in test [13] (setting [22]) is 9% and 10%; in test [14] (setting [22]) it was 13% and 7%; in [15] (setting [22]), 14% and 22%; in test [16] (setting [22]), 24% and 10%; in [17] (setting [22]), 1% and 4%; in [18] (setting [22]), 0% and 3%. Moreover, the “%Inh” value in [19] (setting [22]) is 8% and 0%; in test [20] (setting [22]) it was 0% and 68%.

`Cn1ccc2ncnc(Oc3ccc(Nc4nc5ccccc5[nH]4)cc3)c21`: the “%Inh” value was 2% in test [1]; 0% in test [2] (setting [21]); 0% in test [3] (setting [21]); 0% in [4] (setting [21]); 0% in [5] (setting [21]); 0% in test [6]. Further, the “%Inh” value in test [7] (setting [21]), in test [8] (setting [21]), in test [9] (setting [21]), in test [10] (setting [21]), in test [11] and in test [12] (setting [21]) was 0% throughout. The “%Inh” value in test [13] (setting [21]) turned out to be 19%; in [14] (setting [21]), 0%; in test [15] (setting [21]) it was 0%; in test [16] (setting [21]), 0%; in [17] (setting [21]), 0%; in [18] (setting [21]), 0%. Besides, the “%Inh” value in test [19] (setting [21]) is 0%; in test [20] (setting [21]) it was 2%.

Consider `O=C(Nc1n[nH]c2nc(-c3nccs3)c(Br)cc12)C1CC1` [SB-742251], for which the “%Inh” value in test [1] is listed as 0%; in [2] (setting [21]), 0%; in test [3] (setting [21]), 36%; in test [4] (setting [21]), 77%; in test [5] (setting [21]), 0%; in test [6] it was 21%. The “%Inh” value is on record as 7% in test [7] (setting [21]); 0% in [8] (setting [21]); 0% in [9] (setting [21]); 0% in test [10] (setting [21]); 0% in test [11]; 16% in test [12] (setting [21]). In addition, the “%Inh” value in [13] (setting [21]) turned out to be 7%; in test [14] (setting [21]), 23%; in [15] (setting [21]), 2%; in test [16] (setting [21]), 35%; in [17] (setting [21]), 51%; in [18] (setting [21]), 6%. Besides, the “%Inh” value in test [19] (setting [21]) was 0%; in test [20] (setting [21]) it was 7%.

Take `O=C(Nc1ccccc1)Nc1cccc(Oc2ccc3nccn3n2)c1`: the “%Inh” value in [1] is recorded as 0%; in [2] (setting [21]), 0%; in [3] (setting [21]) it was 14%; in test [4] (setting [21]), 1%; in [5] (setting [21]), 11%; in test [6] it was 0%. Moreover, the “%Inh” value was determined as 0% in test [7] (setting [21]); 0% in [8] (setting [21]); 0% in test [10] (setting [21]); 0% in test [11]; 0% in [12] (setting [21]); 41% in [13] (setting [21]). Also, the “%Inh” value in test [14] (setting [21]) is recorded as 0%; in test [15] (setting [21]) it was 0%; in test [16] (setting [21]), 0%; in test [17] (setting [21]), 17%; in test [18] (setting [21]), 0%; in test [19] (setting [21]), 29%. Also, the “%Inh” value in test [20] (setting [21]) is 0%.

For `Cc1csc(-c2nc(Nc3ccncc3)c3ccccc3n2)n1` [GW869640], the “%Inh” value in [1] is 35%; in [2] (setting [21]), 0%; in test [3] (setting [21]), 100%; in test [4] (setting [21]) it was 83%; in [5] (setting [21]), 0%; in [6], 33%. The “%Inh” value in [7] (setting [21]) was determined as 23%; in [8] (setting [21]) it was 50%; in test [9] (setting [21]), 36%; in test [10] (setting [21]), 33%; in [11] it was 20%; in [12] (setting [21]), 1%. Moreover, the “%Inh” value came to 12% in [13] (setting [21]); 37% in [14] (setting [21]); 0% in test [15] (setting [21]); 33% in [16] (setting [21]); 13% in test [17] (setting [21]); 2% in [18] (setting [21]). Further, the “%Inh” value came out at 3% in test [19] (setting [21]) and 43% in [20] (setting [21]).

Regarding `Clc1cc(Cl)cc(Nc2ccnc(Nc3cc(Cl)cc(Cl)c3)n2)c1` [GSK175726], the “%Inh” value in test [1], in test [2] (setting [21]), in test [3] (setting [21]), in test [4] (setting [21]), in test [5] (setting [21]) and in [6] was 0% each time. Further, the “%Inh” value in test [7] (setting [21]) came out at 0%; in test [8] (setting [21]), 0%; in [9] (setting [21]), 12%; in test [10] (setting [21]) it was 0%; in test [11], 6%; in [12] (setting [21]), 6%. Also, the “%Inh” value in test [13] (setting [21]) worked out at 0%; in test [14] (setting [21]) it was 0%; in test [15] (setting [21]), 0%; in [16] (setting [21]), 22%; in test [17] (setting [21]) it was 32%; in [18] (setting [21]), 0%. Moreover, the “%Inh” value in test [19] (setting [21]) is 0%; in test [20] (setting [21]), 14%.

Take `COc1cc2nccc(Nc3ccc(NC(=O)c4ccc(C)cc4)c(O)c3)c2cc1OC.Cl` [GW440132]: the “%Inh” value is 0% in test [1]; 10% in [2] (setting [21]); 0% in test [3] (setting [21]); 1% in [4] (setting [21]); 0% in test [5] (setting [21]); 21% in test [6]. Also, the “%Inh” value is 0% in [7] (setting [21]); 7% in test [8] (setting [21]); 0% in [9] (setting [21]); 14% in [10] (setting [21]); 0% in test [11]; 2% in [12] (setting [21]). Further, the “%Inh” value in [13] (setting [21]) is listed as 11%; in [14] (setting [21]), 7%; in test [15] (setting [21]) it was 14%; in test [16] (setting [21]), 14%; in [17] (setting [21]) it was 0%; in test [18] (setting [21]), 11%. Besides, the entries for the “%Inh” value in test [19] (setting [21]) and in test [20] (setting [21]) were 0% and 16%, respectively.

Source of the values: article PMC5540273 (PLoS ONE, 2017).
